Data taken from PubChem BioAssay (Tox21).
Results filed as inconclusive are left out. A call without a number means that no potency is given here. Activity calls are given as the source filed them. Calls come from the whole dose curve; as a rule, active = well fitted cell-killing curve with a large enough effect in the repeat runs; inconclusive = weak or mixed curves; inactive = flat fitted curve, though single readings scatter.

experiment: qHTS assay to identify small molecule antagonists of the TGF-beta/Smad signaling pathway - cell viability counter screen (AID 1346824); conditions: SBE-bla HEK293T viability, CellTiter-Glo luminescence; series mostly up to 76.8 µM; note: nearly all actives have a fitted effect of over 50% in size
Excerpt: U.S. Tox21 Program National Center for Advancing Translational Sciences [NCATS] NIH Chemical Genomics Center [NCGC] U.S. Environmental Protection Agency [EPA] National Institutes of Environmental Health Sciences [NIEHS] National Toxicology Program [NTP] U.S. Food and Drug Administration [FDA] Tox21 Assay Overview: Transforming growth factor beta (TGF-beta) superfamily consists of a large number of structurally related dimeric proteins that act as hormones or local mediators in regulating a wide range of biological functions. This superfamily includes TGF-betas themselves, the bone morphogenetic proteins (BMPs) and the activins. These ligands induce oligomerization of serine/threonine receptor kinases and phosphorylate the cytoplasmic signaling molecules of Smad protein family. CellSensor SBE-bla HEK 293T cell line (Life Technologies, Carlsbad, CA), responsive to TGF-beta was used to screen Tox21 10K compound library for identification of agonists/antagonists of the Smad signaling pathway. This cell line contains a beta-lactamase reporter gene under control of the Smad binding element (SBE) stably integrated into HEK 293T cells. Also cytotoxicity of the compounds was tested in parallel by measuring the cell viability using CellTiter-Glo assay system in the same wells.
Tox21 Assay Protocol Summary: SBE-bla HEK 293T cells were dispensed at 4,000/well in 5 uL of assay medium into black wall/clear-bottom 1536-well plates using a Multidrop Combi (ThermoFisher Scientific, Waltham, MA) dispenser. After the assay plates were incubated at 37 C and 5% CO2 for an overnight, 23 nL of compounds dissolved in DMSO, positive controls or DMSO only was transferred to the assay plate by a Pintool station (Kalypsys, San Diego, CA). Compound transfer was followed by the addition of 1 uL of 0.25 ng/mL TGF-beta1 or assay buffer using two separate tips of Flying Reagent Dispenser (FRD, Aurora Discovery, San Diego, CA). The assay plates were incubated at 37 C and 5% CO2 for 5 hr. One uL of LiveBLAzer B/G FRET substrate (Life Technologies) was added using a Flying Reagent Dispenser (FRD, Aurora Discovery, San Diego, CA) and the plates were incubated at room temperature for 2 hr. Fluorescence intensity (405 nm excitation, 460 nm and 530 nm emissions) was measured using an Envision plate reader (PerkinElmer, Shelton, CT). For cytotoxicity read, 4 uL of CellTiter-Glo reagent (Promega Corporation, Madison, WI) was added to each well of the assay plates using FRD. After 30 min incubation at room temperature, the luminescence intensity was measured using ViewLux plate reader (PerkinElmer).
Potency is the fitted concentration of half-maximal effect.

Compound | Potency
O=c1cc(-c2ccc(O)cc2)oc2cc(O)cc(O)c12 | inactive
CCCCN(CCCC)C(=O)N(CCCC)CCCC | inactive
CCCCCCCCCCCCCC[P+](CCCC)(CCCC)CCCC (tested in a mixture with another compound) | 27.7 µM (active)
C=CC(=O)OCC(CO)(COCC(COC(=O)C=C)(COC(=O)C=C)COC(=O)C=C)COC(=O)C=C | 48.4 µM (active)
CC(=O)S[C@@H]1CC2=CC(=O)CC[C@]2(C)[C@H]2CC[C@@]3(C)[C@@H](CC[C@@]34CCC(=O)O4)[C@H]12 | inactive
CC(=O)OCC(C)OC(C)=O (stereo not given) | inactive
CC(C)(C)c1ccc(C(=O)CCCN2CCC(OC(c3ccccc3)c3ccccc3)CC2)cc1 | 21.3 µM (active)
CCCCN(CCCC)c1ccc(C(=O)c2ccccc2C(=O)O)c(O)c1 | inactive
Cc1onc(-c2ccccc2Cl)c1C(=O)N[C@@H]1C(=O)N2[C@@H]1SC(C)(C)[C@@H]2C(=O)O | inactive
CC[C@H]1O[C@]2(CC[C@@H]1C)C[C@@H]1C[C@@H](C/C=C(\C)C[C@@H](C)/C=C/C=C3\CO[C@@H]4[C@H](O)C(C)=C[C@@H](C(=O)O1)[C@]34O)O2 | 54.5 µM (active)
CC(C)(C)CC(C)(C)c1ccc(OCCOCC[N+](C)(C)Cc2ccccc2)cc1 | 48.9 µM (active)
CCN(CC)CCCC(C)Nc1c2ccc(Cl)cc2nc2ccc(OC)cc12 (stereo not given) | inactive
COc1cccc2c1C(=O)c1c(O)c3c(c(O)c1C2=O)C[C@@](O)(C(=O)CO)C[C@@H]3O[C@H]1C[C@H](N)[C@H](O[C@@H]2CCCCO2)[C@H](C)O1 | inactive
CCCCCOc1ccccc1/C(=C\SC)n1ccnc1 | inactive
Cc1cc(CCN2CCN(c3nsc4ccccc34)CC2)cc2c1NC(=O)CC2(C)C | 54.9 µM (active)
CCCCCCC[N+](CC)(CC)CCCCc1ccc(Cl)cc1 | inactive
CCCCCCCCOc1ccccc1C(=O)Nc1ccc(C(=O)OCC[N+](C)(CC)CC)cc1 | inactive
Nc1nc2ccccc2n1Cc1ccc(F)cc1 | inactive
N/C(=N\N=C\c1ccc(Cl)cc1)N/N=C/c1ccc(Cl)cc1 | inactive
CCc1cc(Cc2cc(CC)cc(C(C)(C)C)c2O)c(O)c(C(C)(C)C)c1 | 49 µM (active)

Compound | Potency
COCCCC/C(=N\OCCN)c1ccc(C(F)(F)F)cc1 | inactive
NC(=O)N1C(=O)C(C(=O)c2cc(Cl)cs2)c2cc(F)c(Cl)cc21 (stereo not given) | inactive
Nc1ccccc1O | inactive
CCCCCCCC[N+](CCCCCCCC)(CCCCCCCC)CCCCCCCC | 48.9 µM (active)
NC(=O)CC[C@@H]1NC(=O)[C@H](Cc2ccccc2)NC(=O)[C@H](Cc2ccc(O)cc2)NC(=O)CCSSC[C@@H](C(=O)N2CCC[C@H]2C(=O)N[C@@H](CCCN=C(N)N)C(=O)NCC(N)=O)NC(=O)[C@H](CC(N)=O)NC1=O | inactive
Nc1c(Cl)cc(Cl)cc1Cl | inactive
COc1cccc(N)c1 | inactive
CC(C)n1nc(-c2cc3cc(O)ccc3[nH]2)c2c(N)ncnc21 | inactive
CCCCCCCCCCCCCCCS(=O)(=O)Oc1ccccc1 | inactive
CCCCCCCCCCCC(=O)NCCCN(C)C | 49 µM (active)
CCCN(CCC)C(=O)C(CCC(=O)OCCCN1CCN(CCOC(=O)Cc2c(C)n(C(=O)c3ccc(Cl)cc3)c3ccc(OC)cc23)CC1)NC(=O)c1ccccc1 (stereo not given) | inactive
CC(C)c1ccc2c(c1)CC[C@H]1[C@](C)(CN)CCC[C@]21C | inactive
CCCCCCCCCCCC[N+](C)(C)CCCCCCCCCCCC | 43.6 µM (active)
CCN(CC)CCNC(=O)c1c(C)[nH]c(/C=C2\C(=O)Nc3ccc(F)cc32)c1C | inactive
CCc1cc(Cc2cc(CC)c(N)c(CC)c2)cc(CC)c1N | inactive
Oc1ccc(N=Nc2ccccc2)cc1 | inactive
CN1CCN(CCC(=O)N2c3ccccc3Sc3ccc(C(F)(F)F)cc32)CC1 | inactive
CC(C)C(C)(C)C(C)(C)C(C)(C)S | inactive
C[C@]12CCC(=O)C=C1CC[C@@H]1[C@@H]2[C@@H](O)C[C@@]2(C)[C@H]1CC[C@]2(O)C(=O)COC(=O)CCC(=O)O | inactive
CC[C@@]1(O)C(=O)OCc2c1cc1n(c2=O)Cc2cc3c(CN(C)C)c(O)ccc3nc2-1 | inactive
